Records with an inconclusive call do not appear. A call without a number means that no potency is given here. Active and inactive are the calls of the source. Calls come from the whole dose curve; as a rule, active = well fitted inhibition curve with a large enough effect; inconclusive = small, poorly fitted or top-dose-only effect; inactive = no such curve, though single readings can be large or run the other way.

The source of these data is PubChem BioAssay (NCATS).
Potency is the fitted concentration of half-maximal effect.

The test system of this test is Zika virus NS2B-NS3 protease (linked construct). Put plainly: Primary screen NINDS Rhodamine qHTS for Zika virus inhibitors (AID 1347160). Note: nearly all actives have a fitted effect of over 55% in size. The following applies: purified NS2B-NS3 protease, Rhodamine110 substrate fluorescence; series mostly up to 57.1 µM. The essentials: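 Each compound, titrated, sat 15 min with 25 nM linked protease before 1.5 microM Rhodamine110 substrate went in. Fluorescence gain over the next 15 min, in pH 8.0 Tris with Tween 20, gave Hill-fitted curves.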
As for `O=C1[C@H](O[C@@H]2O[C@H](CO)[C@@H](O)[C@H](O)[C@H]2O)Oc2ccccc2N1O`, the Potency result is “inactive”. For the compound `O=c1c2cccnc2n(-c2cccc([N+](=O)[O-])c2)c(=O)n1Cc1ccncc1`, the Potency result is “inactive”. With `NC1CCC(N[C@@H]2C[C@H]2c2ccccc2)CC1` (stereo not given in full), the Potency entry is “inactive”. To `CC1(C)CC[C@]2(C(=O)O)CC[C@]3(C)C(=CCC4[C@@]5(C)C[C@@H](O)[C@H](O)C(C)(C)C5CC[C@]43C)[C@@H]2[C@@H]1O` (stereo not given in full) belongs “inactive”; to `CC(=O)OC[C@@]12[C@H](O)C[C@@H](C)[C@]3(C[C@@H](c4ccoc4)OC3=O)[C@H]1C[C@H](O)C[C@]21CO1`, “inactive”. For the compound `CC(CO[C@@H]1O[C@H](COC(=O)/C=C/c2ccc(O)c(O)c2)[C@@H](O)[C@H](O)[C@H]1O)C1(O)COC(=O)C1` (stereo not given in full), the Potency result is “inactive”. With `CC1=CC(=O)OC(C)(CC(C)(O)C(=O)O)C1` (stereo not given) the entry was “inactive”; with `CC(=O)O[C@H]1[C@H](C)[C@@H](O)[C@H]2[C@@H]1C=C(C(=O)O)[C@H]1C[C@@H]3[C@H]([C@H]21)[C@H]1C(=O)O[C@@H]2CC[C@@]3(C)O[C@]1(O)[C@@H]2C`, “inactive”; with `C[C@]12CCC(=O)C=C1[C@@H](O)C[C@@H]1[C@@H]2[C@@H](O)C[C@@]2(C)[C@H]1CC[C@]2(O)C(=O)CO`, “inactive”. `O=C(O)CCc1cc2ccoc2cc1O[C@@H]1O[C@H](CO[C@@H]2OC[C@](O)(CO)[C@H]2O)[C@@H](O)[C@H](O)[C@H]1O`: the Potency result is “inactive”. For the compound `CC(C)C(=O)O[C@@H]1[C@@H](O)[C@@H](O[C@H]2O[C@H](CO)[C@@H](O)[C@H](O)[C@H]2O)O[C@H](CO)[C@H]1O`, the Potency entry is “inactive”.

Regarding `COC(=O)C1(Cc2ccc(O)cc2)OC(=O)C(OC)=C1c1ccc(O)cc1` (stereo not given), the Potency result is “inactive”. Take `C=CC1(C)CC(O)C2(CCC3C(C)(C(=O)O)CCCC3(C)C2=O)C1` (stereo not given): the Potency result was “inactive”. On to `CCCC(N[C@@H](C)C(=O)N1[C@H](C(=O)O)C[C@@H]2CCCC[C@@H]21)C(=O)OCC` (stereo not given in full), for which the Potency result was “inactive”. For the compound `CC1=CC(=O)CC(C)(CO[C@@H]2O[C@H](CO)[C@@H](O)[C@H](O)[C@H]2O)C1(O)/C=C/C(C)=C/C(=O)O` (stereo not given in full), the Potency result is “inactive”. For `Cc1coc2c1CC1OC1(C)CCC1OC1(C)C2` (stereo not given), the Potency result was “inactive”. For `CC(C)CNC(=O)/C=C/CCCCc1ccc2c(c1)OCO2`, the Potency entry is “inactive”. With `O=C(CCCCc1ccc2ccccc2c1)C(F)(F)F` the entry was “inactive”; with `O=C(/C=C/c1ccc(O)cc1)OCC1=CC2OC(=O)C3=CO[C@@H](O[C@@H]4O[C@H](CO)[C@@H](O)[C@H](O)[C@H]4O)[C@H]1[C@@H]32` (stereo not given in full), “inactive”; with `COc1ncc(-c2ccc3c(Nc4cc(Oc5cc(F)cc(F)c5)cc(C(=O)O)c4)c(S(=O)(=O)NC4CC4)cnc3c2)c(OC)n1`, 14.1 µM (active). For `COc1cc(C2OCC3C(c4ccc(OC5OC(CO)C(O)C(O)C5O)c(OC)c4)OCC23)ccc1O` (stereo not given), the Potency result is “inactive”.

As to `C[C@]1(OC(=O)/C=C/c2ccccc2)C[C@H](O)[C@]2(O)C=CO[C@@H](O[C@@H]3O[C@H](CO)[C@@H](O)[C@H](O)[C@H]3O)C12` (stereo not given in full), the Potency entry is “inactive”. On to `CC(C)[C@@H](C)/C=C/[C@@H](C)[C@H]1CC[C@H]2C3=CC=C4C[C@@H](O)CC[C@]4(C)[C@H]3CC[C@]12C`, for which the Potency entry was “inactive”. Regarding `Nc1c(Br)cc(Br)cc1CNC1CCC(O)CC1` (stereo not given), the Potency result is “inactive”. `COc1ccc(C2=CC(=O)OC2Cc2ccc(O)cc2)c(O)c1` (stereo not given): the Potency result was “inactive”. Take `COc1c(C(CC(C)C)OC(C)=O)ccc(Oc2c(O)cc(C)cc2/C=C/C(C)=O)c1C(=O)O` (stereo not given): the Potency is 11.2 µM (active). Regarding `CC(O)C(O)/C=C/C=C/C(=O)O[C@@H]1C=C2COC(=O)[C@]2(O)[C@@]2(C)CCCC(C)(C)C12` (stereo not given in full), the Potency entry is “inactive”. To `CC(=O)N[C@H]1CCN(c2ccc(C3=NOC(CN[S+](=O)([O-])C(C)C)C3)cc2F)C1` (stereo not given in full) belongs “inactive”; to `COc1ccc(/C=C/C(=O)O[C@@H]2[C@@H](O)[C@H](C)O[C@@H](OC3C4C=COC(O[C@@H]5O[C@H](CO)[C@@H](O)[C@H](O)[C@H]5O)C4C4(CO)OC34)[C@@H]2O)cc1OC` (stereo not given in full), “inactive”; to `CC1(C)CC2C(O)C3=C(CC(C)(O)C2C1)C(=O)OC3O` (stereo not given), “inactive”. With `COC(=O)[C@@]1(C)CC[C@]2(C(=O)O[C@@H]3O[C@H](CO)[C@@H](O)[C@H](O)[C@H]3O)CC[C@]3(C)C(=CCC4[C@@]5(C)CC[C@H](O[C@@H]6O[C@H](C(=O)O)[C@@H](O)[C@H](O)[C@H]6O)C(C)(C)C5CC[C@]43C)[C@@H]2C1` (stereo not given in full), the Potency entry is “inactive”. Turning to `Cc1nnc(C(C)C)n1C1CC2CCC(C1)N2CC[C@H](NC(=O)C1CCC(F)(F)CC1)c1ccccc1` (stereo not given in full), the Potency entry was “inactive”.

`CC1(C)C(=O)N2c3ccccc3[C@]3(CC(n4cnc5ccccc5c4=O)C(=O)O3)[C@H]2N1O` (stereo not given in full): the Potency entry was “inactive”. As for `CC(=O)O[C@@]1(C)C[C@@H](O)[C@]2(O)C=CO[C@@H](O[C@@H]3O[C@H](CO)[C@@H](O)[C@H](O)[C@H]3O)[C@@H]21`, the Potency entry is “inactive”. To `COc1ccccc1-n1c(SCC(=O)Nc2nc3ccc(C)cc3s2)nc2c(c1=O)SCC2` belongs “inactive”. As for `C[C@@H]1CC[C@H]2C(C)(C)[C@H](O)[C@H](O)C[C@]2(C)[C@@]12Cc1c(O)cc3c(c1O2)CNC3=O`, the Potency result was “inactive”. With `Cc1ccc(Sc2cncc3sc(C(N)=O)cc23)cc1` the entry was “inactive”; with `C/C(=C/CCC(CO)C1CCC2(C)C3CCC4C(C)(C)C(OC5OC(CO)C(O)C(O)C5O)CC(O)C45CC35CCC12C)COC1OC(CO)C(O)C(O)C1O` (stereo not given), “inactive”; with `C[C@H](NCc1ccc(OCc2ccccc2F)cc1)C(N)=O`, “inactive”.

Regarding `CC(=O)OCC(=O)O[C@@H]1[C@H]2[C@@H](OC(=O)c3ccccc3)[C@@H](C)C[C@]2(O)[C@H](OC(C)=O)C2(C)[C@H]3CC(C)(C)C(=O)[C@@H]3CC1(OC(C)=O)[C@@H]2OC(C)=O` (stereo not given in full), the Potency entry is “inactive”.
